From PubChem BioAssay (NCI) come the findings set out here.

The structures appear in SMILES notation. The panel holds about 83,000 compounds, 20% with a hit somewhere; the sample as a whole holds those more often.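 Treatment: one concentration, 48 hours, 96-well format. Scoring: percent growth, with anything below 10 considered active.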 Values without a mark were called inactive. The source made the active and inactive calls.

Test systems include NCI-H23 lung; NCI-H226 lung; NCI-H322M lung; HOP-62 NSCLC; NCI-H460 lung; HOP-92 NSCLC; NCI-H522 lung; A549/ATCC NSCLC; 786-0 renal; COLO 205 colon; DU-145 prostate; K-562 leukemia; MALME-3M melanoma; MDA-MB-231 breast; RXF 393 renal; SF-268 CNS; SF-295 CNS; SF-539 CNS; UACC-257 melanoma; M14 melanoma.
What all share (test): NCI-60 one-dose screen, 48 h (100 = growth as untreated, 0 = no growth, -100 = all killed)
Conditions in all cases: 10 µM unless noted

Regarding `OC1CSSC1Cn1cnc2c(Nc3ccc(F)c(Cl)c3)ncnc21` (stereo not given), the growth is 60.2% in the assay with NCI-H23 lung; 87.9% with NCI-H226 lung; 74.1% in the assay with NCI-H322M lung; 93.2% with HOP-62 NSCLC; 68.4% in the assay with NCI-H460 lung; 137% in the assay with HOP-92 NSCLC. The growth in the assay on NCI-H522 lung is 69.2%; in the assay on A549/ATCC NSCLC, 77.5%; in the assay with 786-0 renal, 108%; in the assay on COLO 205 colon, 111%; with DU-145 prostate, 85.8%; in the assay on K-562 leukemia it was 32.5%. The growth was 65.1% in the assay with MALME-3M melanoma; 84.6% in the assay with MDA-MB-231 breast; 114% with RXF 393 renal; 81.8% in the assay with SF-268 CNS; 106% in the assay on SF-295 CNS; 93.2% with SF-539 CNS. Also, the values for the growth in the assay with UACC-257 melanoma and with M14 melanoma were 82% and -65.9% (active), respectively.

As for `CCOC(=O)CCC(=O)P(=O)(O)O`, the growth is 116% in the assay on NCI-H23 lung; 110% in the assay with NCI-H226 lung; 103% with NCI-H322M lung; 97.8% in the assay on HOP-62 NSCLC; 113% in the assay on NCI-H460 lung; 38.9% in the assay on HOP-92 NSCLC. The growth in the assay on NCI-H522 lung was 84.7%; in the assay on A549/ATCC NSCLC it was 96.9%; in the assay on 786-0 renal, 98.6%; in the assay with COLO 205 colon it was 93.9%; with DU-145 prostate, 114%; in the assay with K-562 leukemia, 8.96% (active). The growth is 103% in the assay with MALME-3M melanoma; 119% in the assay with MDA-MB-231 breast; 122% with RXF 393 renal; 114% in the assay with SF-268 CNS; 101% with SF-295 CNS; 101% with SF-539 CNS. For the same compound, the growth in the assay on UACC-257 melanoma is 93%; with M14 melanoma, 92.4%.

For the compound `O=C(Nc1ccc2c(c1)-c1ccccc1C2)C1CC(=O)N(c2ccc3c(c2)OCO3)C1` (stereo not given), the growth was 51.6% [50 µM] with NCI-H23 lung; 30.2% [50 µM] with NCI-H226 lung; 55.9% [50 µM] in the assay on NCI-H322M lung; 70.7% [50 µM] in the assay with HOP-62 NSCLC; 32.9% [50 µM] in the assay on NCI-H460 lung; 65% [50 µM] with HOP-92 NSCLC. Besides, the growth is 77.5% [50 µM] in the assay on NCI-H522 lung; 66.7% [50 µM] with A549/ATCC NSCLC; 30.9% [50 µM] in the assay on 786-0 renal; 86.2% [50 µM] in the assay on COLO 205 colon; 52.1% [50 µM] in the assay with DU-145 prostate; 57.5% [50 µM] in the assay on K-562 leukemia. Moreover, the growth is 58.1% [50 µM] in the assay with MALME-3M melanoma; 59.9% [50 µM] in the assay on MDA-MB-231 breast; 56.6% [50 µM] in the assay on RXF 393 renal; 69.2% [50 µM] in the assay on SF-268 CNS; 47% [50 µM] with SF-295 CNS; -60.7% [50 µM] (active) in the assay with SF-539 CNS. In addition, the results for the growth in the assay on UACC-257 melanoma and in the assay with M14 melanoma were 69.5% [50 µM] and 62.7% [50 µM], respectively.

`C=C(C[n+]1ccccc1)[C@@H]1CC[C@]2(C(=O)OC)CC[C@]3(C)[C@H](CC[C@@H]4[C@@]5(C)CCC(=O)C(C)(C)[C@@H]5CC[C@]43C)[C@@H]12`: the growth in the assay on NCI-H23 lung is 87.9%; in the assay with NCI-H226 lung, 90.3%; with NCI-H322M lung, 96.3%; in the assay with HOP-62 NSCLC, 103%; in the assay with NCI-H460 lung, 98.3%; in the assay on HOP-92 NSCLC it was 67.4%. The growth was 55.5% in the assay on NCI-H522 lung; 93.3% with A549/ATCC NSCLC; 101% with 786-0 renal; 56.1% with COLO 205 colon; 101% with DU-145 prostate; 57.8% in the assay on K-562 leukemia. The growth is 75.2% in the assay on MALME-3M melanoma; 85.9% with MDA-MB-231 breast; 99% in the assay on RXF 393 renal; 90.3% with SF-268 CNS; 103% in the assay with SF-295 CNS; 93.7% with SF-539 CNS. For the same compound, the values for the growth with UACC-257 melanoma and in the assay on M14 melanoma were 53.4% and 87%, respectively.

As to `CCCN1C(=O)N(CCC)C2C1NC(=S)N2/N=C/C=C/c1ccccc1OC` (stereo not given), the growth in the assay on NCI-H23 lung was 36.4%; in the assay with NCI-H226 lung it was 55.4%; with NCI-H322M lung, 44.6%; in the assay with HOP-62 NSCLC, 38.7%; in the assay on NCI-H460 lung, 6.85% (active); in the assay on HOP-92 NSCLC it was 77.4%. The growth in the assay with NCI-H522 lung is -11.3% (active); in the assay on A549/ATCC NSCLC, 13.1%; in the assay with 786-0 renal, 35.6%; in the assay with COLO 205 colon, 17.6%; with DU-145 prostate, 14.2%; in the assay on K-562 leukemia it was 12.6%. In addition, the growth is 40.4% with MALME-3M melanoma; 23.9% with MDA-MB-231 breast; -29.8% (active) with RXF 393 renal; 62.9% with SF-268 CNS; 10.9% in the assay with SF-295 CNS; -30.6% (active) in the assay on SF-539 CNS. The results for the growth with UACC-257 melanoma and in the assay with M14 melanoma were 60.5% and -0.388% (active), respectively.

`COc1ccc(-c2cc(-c3ccc(Cl)cc3)c(C#N)c(=O)n2CCCCC(=O)NO)cc1`: the growth in the assay on NCI-H23 lung was 84.9%; in the assay with NCI-H226 lung it was 77.2%; in the assay with NCI-H322M lung it was 77.3%; in the assay with HOP-62 NSCLC, 66.5%; in the assay with NCI-H460 lung it was 99.1%; in the assay with HOP-92 NSCLC, 87.2%. Further, the growth with NCI-H522 lung was 58.8%; in the assay on A549/ATCC NSCLC, 82.7%; with 786-0 renal, 80.2%; in the assay on COLO 205 colon, 86.3%; with DU-145 prostate, 78.2%; in the assay with K-562 leukemia, 61.8%. Besides, the growth in the assay on MALME-3M melanoma was 73.3%; in the assay on MDA-MB-231 breast, 52.1%; in the assay on RXF 393 renal it was 37.3%; with SF-268 CNS, 85.2%; in the assay on SF-295 CNS, 90.2%; with SF-539 CNS it was 82.5%. For the same compound, the growth in the assay with UACC-257 melanoma was 80%; with M14 melanoma, 72.6%.

For `COC(=O)c1cc(-c2cc(OC)c(OC)c(OC)c2)[nH]c1N/N=C/c1c(Cl)cccc1Cl`, the growth in the assay on NCI-H23 lung is -15.6% (active); in the assay with NCI-H226 lung, 72.5%; in the assay with NCI-H322M lung it was 45.3%; with HOP-62 NSCLC, -43.9% (active); in the assay with NCI-H460 lung it was 2.31% (active); in the assay with HOP-92 NSCLC, -34.8% (active). Moreover, the growth in the assay with NCI-H522 lung is -45.3% (active); in the assay with A549/ATCC NSCLC, 28.1%; in the assay with 786-0 renal, -44.4% (active); in the assay with COLO 205 colon, 56.1%; with DU-145 prostate, 45.6%; in the assay on K-562 leukemia, 6.67% (active). Further, the growth was -8.03% (active) in the assay on MALME-3M melanoma; 23.6% with MDA-MB-231 breast; 21.6% with RXF 393 renal; 31.7% in the assay with SF-268 CNS; -41.9% (active) in the assay on SF-295 CNS; -43.1% (active) in the assay on SF-539 CNS. In addition, the values for the growth with UACC-257 melanoma and in the assay on M14 melanoma were 45.6% and 58.7%, respectively.
